# This is a sample that favours compounds with a hit; in the whole collection about 21% have one here.
# CHX counter = affects cycloheximide protein synthesis inhibition readout, counter-screen; cell reporter, cycloheximide protein synthesis inhibition counterscreen; max response, %; 300,000 tested, 12% active; in the data active = max response mostly above about 13%, no sharp cut-off; inactive = mostly below about 14%; note: read at 38.3 µM for the half of the compounds with a filed dose; 0% is about no effect
# Shiga toxin inh = inhibitors of Shiga toxin in Vero cells. Vero cells, Shiga toxin protein synthesis inhibition reporter. inhibition, % at 38.7 µM. 290,000 tested, 9.2% active; in the data active = inhibition mostly above about 28%, no sharp cut-off; inactive = mostly below about 43%; note: 0% is about no effect
# Pf growth 96h = inhibits malaria parasite growth, 96 h; P. falciparum luciferase reporter growth, 96 h; Potency, µM (doses to about 28.7 µM), for the others: at the top dose activity change, negative = inhibition, usual class: inhibitors; 320,000 tested, 6.9% active; AID 504834; active = well fitted inhibition curve with a large enough effect; inconclusive = small, poorly fitted or top-dose-only effect, or another doubt; inactive = no such curve, though single readings can be large or run the other way; note: potency is the fitted concentration of half-maximal effect; % is set by controls: 0 for no effect and ±100 for the full control effect
#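 Cell-based qHTS: luciferase-tagged P. falciparum in erythrocytes (2% hematocrit, 0.05% parasitemia final) incubated with compounds for 96 hours, 37 C, 5% CO2; luciferase detection reagent then added and luminescence measured.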
# NS1 function inh = influenza NS1 inhibition. Potency, µM (titrated, usually from 46.1 µM), without a hit: at the highest dose activity, positive = more growth. 270,000 tested, 0.4% active. AID 2326; note: potency is the fitted concentration of half-maximal effect; actives are rising curves; nearly all actives have a fitted effect of over 50% in size
#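 Recovery from NS1-induced slow growth read by OD600 in budding yeast switched to galactose assay medium (pH 6.0, -URA) at 1:100 dilution. Compound 23 nl per well; the matching strain lacking NS1 serves as control.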
# SARS PLP yeast = SARS-CoV PLP inhibition in yeast; Potency, µM (highest dose often 32.9 µM), for inactives: at the highest dose activity, positive = growth rescue, most hits filed as activators; 330,000 tested, 0.19% active; S. cerevisiae expressing SARS-CoV PLpro, growth rescue; AID 485353; note: potency is the fitted concentration of half-maximal effect; 0% is about no effect; nearly all actives have a fitted effect of over 55% in size
# Pf growth 48h = inhibits P. falciparum growth in the first generation, 48 h; P. falciparum luciferase growth in erythrocytes, 48 h; Potency, µM (series often up to 28.7 µM), for inactives: top-dose activity change, negative = inhibition, usual class: inhibitors; 310,000 tested, 5.9% active; AID 504832; active = well fitted inhibition curve with a large enough effect; inconclusive = small, poorly fitted or top-dose-only effect, or another doubt; inactive = no such curve, though single readings can be large or run the other way; note: potency is the fitted concentration of half-maximal effect; % is set by controls: 0 for no effect and ±100 for the full control effect
#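 Erythrocytes infected with P. falciparum carrying an integrated firefly luciferase reporter (2% hematocrit, 0.1% parasitemia final) were exposed to compounds in RPMI 1640 with 0.5% Albumax at 37 C, 5% CO2. Growth inhibition was scored as reduced luminescence.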
# Active calls of the source: *; i = inactive; ? = inconclusive; . = no result given; ! = a repeat was not active; [ ] = remark or other dose. Unless noted, calls come from the whole dose curve.
SMILES,CHX counter,Shiga toxin inh,Pf growth 96h,NS1 function inh,SARS PLP yeast,Pf growth 48h
CC1CCN(C(=O)c2ccc(COc3ccccc3Cl)o2)CC1,19,27,10µM*,-104%,-14%,?
CCOc1cc(/C=C2/NC(=O)NC2=O)cc(Br)c1OCc1ccc(C(=O)O)cc1,11,-7,-3%,.,2%,-4%
COc1ccc(Br)cc1CN1CCCCCC1,-2,-9,21%,6%,7%,?
CCc1nc(SCC(=O)NNC(=O)C(C)C)c2ccccc2n1,-3,-9,12µM*,10%,0%,?
COc1ccc(-c2nc(C)ncc2-c2ccc(Cl)cc2)c(O)c1,-1,-3,3.7µM*,-5%,3%,4.7µM*
COc1ccc(N(C(=O)c2snc(C(N)=O)c2N)C(C(=O)NCC2CCCO2)c2ccc(C)o2)cc1OC (stereo not drawn),-3,-6,45%,5%,-1%,8.3µM*
COc1cccc(CN(C)C(=O)c2[nH]c(C)c(C(C)=O)c2C)c1OC,-2,2,7.4µM*,1%,1%,12µM*
CC(C)(c1ccccc1)c1ccc(OCCCNCCO)cc1,10,5,2.1µM*,-2%,1%,.
COc1ccc(NC(=O)Nc2ccccc2SC)cc1OC,20*,48*,?,6%,0%,87%
COc1cc2c(cc1NC(=O)CN(C)Cc1ccc(OC)c(OC)c1)oc1ccccc12,0,12,7.4µM*,-19%,-22%,9.3µM*
O=C(NC(=S)Nn1cnnc1)c1ccccc1Cl,1,13,-3%,-1%,2%,8%
O=C(Oc1oc(-c2ccco2)nc1C=Nc1ccccc1)c1ccco1,16*,39*,41%,-3%,0%,55%
CC(=O)Nc1ccc(S(=O)(=O)N(CC(=O)Nc2cc(C)on2)Cc2ccc(F)cc2)cc1,1,-6,-6%,2%,0%,-24%
Cc1cccc(NC(=O)c2cc3c(=O)n4ccccc4nc3s2)c1,1,27,30%,-9%,-1%,25%
CCOC(=O)c1sc(NC(=O)c2cccnc2)nc1C,-7,-14,-6%,-10%,3%,.
N#Cc1ccccc1COC(=O)CCC(=O)c1cccs1,.,.,-9%,.,1%,?
Cc1cccc(NC(=O)Nc2ccc([N+](=O)[O-])cc2)n1,15,19,13%,.,-5%,10%
Cc1ccc(Cl)cc1NC(=O)c1ccccc1OCC(=O)Nc1ccc(Cl)cc1,-1,-7,9.3µM*,5%,22%,?
O=C(Nc1ccc(C(=O)N2CCOCC2)cc1)c1ccccc1[N+](=O)[O-],0,-23,-13%,15%,7%,15%
COc1ccccc1-n1cnc2cc(NCc3ccco3)ccc21,13,48,-4%[5.75 µM],-36%,4%,?
CCc1nc(SCC(=O)Nc2cc(OC)ccc2OC)c2c(C)c(C)sc2n1,-5,3,37%,-6%,-1%,?
CCOc1ccc2nc(NC(=O)CSCC(=O)Nc3cc(C)on3)sc2c1,.,.,130%,.,-2%,95%
C/C(=N\NC(=O)COc1ccc(C(C)(C)C)cc1)c1ccc2c(c1)OCCO2,9,28,13%,1%,-17%,11%
CSc1ccccc1NC(=O)c1ccc(Cl)s1,30*,49,.,-72%,-16%,19%
COC(=O)CCCC(=O)N1CCCC(CNS(=O)(=O)c2ccc(OC)cc2)C1 (stereo not drawn),-1,49,43%,-4%,-1%,-11%
SMILES,CHX counter,Shiga toxin inh,Pf growth 96h,NS1 function inh,SARS PLP yeast,Pf growth 48h
CCc1nc2ccc(C(=O)NC3CCC(C)CC3)cc2nc1CC (stereo not drawn),-3,1,-4%,?,2%,16%
Nn1c(SCC(=O)Nc2ccc3c(c2)OCO3)nnc1-c1ccccc1,22*,27,40%,0%,12%,.
N#C/C(=C\c1ccc2c(c1)OCCO2)C(=O)NC1CCCCC1,39*,24,-16%,-4%,?,15%
CCN1C(=O)[C@H]2[C@@H](c3ccc(-c4ccc(C(C)=O)cc4)cc3)N[C@@](Cc3ccccc3)(C(=O)OC)[C@H]2C1=O,.,.,10µM*,.,-2%,13µM*
CCOCCCn1c(SCc2nc3ccccc3s2)nc2ccccc2c1=O,87*,101*,?,16%,-4%,?
COc1cccc(-c2nc(-c3ccc(NC(=O)Cc4ccccc4OC)cc3)no2)c1,22*,43*,22%,1%,3%,?
Cc1ccc(C(=O)C(C)Oc2cccc(NC(=O)c3ccco3)c2)cc1 (stereo not drawn),10,2,-2%,-44%,-55%,2.9µM*
CN(Cc1c(F)cccc1Cl)C(=O)C1CC(=O)N(CCc2ccccc2)C1 (stereo not drawn),10,19,0%,.,-1%,-13%
COC(=O)C1=CNC=C(C(=O)OC)C1c1ccc(Cl)cc1,-2,-11,1%,-3%,3%,9.3µM*
Cc1ccc(C(C(=O)NC2CCCC2)N2CCc3ccccc32)cc1 (stereo not drawn),-1,-7,?,11%,6%,.
Cc1ccc2[nH]c(=O)c(Cc3ccccc3)c(O)c2c1,-2,1,107%,-1%,1%,28%
C=CCC[C@@H](Cc1ccc(F)cc1)C(=O)OC[C@@H]1CCCN1C(=O)[C@@H](CC=C)CC(=O)N[C@@H](CO)Cc1ccccc1,.,.,.,.,-24%,.
Cc1ccc(NC(=O)CCNS(=O)(=O)c2ccccc2)cc1S(=O)(=O)N1CCOCC1,.,.,?,.,-2%,?
C=CCNC(=S)N/N=C/c1ccc(-c2ccc(OC)cc2)o1,16,51,?,2%,1%,5.2µM*
COc1cc(-c2oc3cc(O)cc(O)c3c(=O)c2O)ccc1O,48*!,49*,.,.,.,.
CCC1CCCCN1CCCNC(=O)c1cn(C)c2ccc(S(=O)(=O)N(C)C3CCCCC3)cc2c1=O (stereo not drawn),2,-11,?,-4%,-1%,?

# Compound activity from PubChem BioAssay.
